# Reference: PubChem BioAssay (EPA / NIEHS)
# Results filed as inconclusive are left out. Activity calls are given as the source filed them. Rule for the calls, unless noted: active = hit-call score of the fitted dose curve at least 0.9, where 1 is the maximum; inconclusive = response in the unintended direction; inactive = score below 0.9.
# Tests used:
# [1] = biological target: PGR (gene 5241) (UniProt P06401); assay: TOX21_PR_LUC_Followup_Antagonist: Tox21 HEK293 Progesterone Receptor (PR) Antagonism Luciferase Follow-Up Assay (AID 2283938);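 note: curve fitted upward as signal gain over DMSO baseline despite antagonist label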
# In short: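 Luciferase reporter in HEK293-PR-A-luc cells: 16 h compound treatment at 37C, ONE-Glo luminescence detection, DMSO as negative control and baseline.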
# [2] = TOX21_PR_LUC_Followup_Agonist_viability: Viability Assessment in the Tox21 HEK293 Progesterone Receptor (PR) Agonism Luciferase Follow-Up Assay (AID 2283941);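 note: loss of signal means cytotoxicity so actives lower viability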
# In short: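 Luminescent ATP quantitation (CellTiter-Glo) serves as the read-out; a drop flags cytotoxic compounds. Cells are HEK293-PR-A-luc grown in 10% charcoal-stripped FBS, plated 3,000/well, and exposed to compound for 16 h.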
# [3] = biological target: T1, Thyroid hormone receptor alpha (Rattus norvegicus) + Thyroid hormone receptor beta (Rattus norvegicus) (UniProt P18113+P63059); assay: TOX21_TR_LUC_GH3_Agonist_Followup: Tox21 GH3 Thyroid Hormone Receptor Agonism Luciferase Follow-Up Assay (AID 2283939)
# In short: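 Rat GH3 cells (1,500/well) in serum-free assay medium, treated with 15-point series, 92 uM to 5 nM final, for 24 h at 37C. Luciferase via ONE-Glo luminescence; gain of signal fitted against DMSO, T3 positive control.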
# [4] = biological target: THRA (gene 7067) (UniProt P10827); assay: TOX21_TRA_COA_Agonist_Followup_ratio: Tox21 Thyroid Hormone Receptor alpha Agonism through Coactivator Recruitment Follow-Up Assay, Ratio (AID 2283948; active = hit-call score of the fitted dose curve at least 0.9, where 1 is the maximum; inactive = score below 0.9)
# In short: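 Agonist-mode biochemical TR-FRET with TRα LBD and SRC-2 coactivator peptide; activity expressed as percent of T3 response over DMSO baseline.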
# [5] = biological target: THRB (gene 7068) (UniProt P10828); assay: TOX21_TRB_BLA_Agonist_Followup_ratio: Tox21 Thyroid Hormone Receptor beta Agonism Beta-lactamase (BLA) Follow-Up Assay, Ratio (AID 2283954)
# In short: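 Human TRβ LBD–GAL4 DBD fusion in GeneBLAzer UAS-bla HEK293T cells; 11 concentrations in triplicate, 18 h at 37°C/5% CO2, T3 as agonist control. CCF4-AM substrate 2 h at room temperature; 460:530 nm ratio fitted for gain of signal versus DMSO.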
# [6] = TOX21_TRB_BLA_Agonist_Followup_viability: Viability Assessment in the Tox21 Thyroid Hormone Receptor beta Agonism Beta-lactamase (BLA) Follow-Up Assay (AID 2283956)
# In short: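 TRb-bla HEK293T cells (GAL4-DBD/human TRb LBD) in 2% charcoal-stripped FBS medium were exposed 18 h at 37C to 11 concentrations in triplicate. CellTiter-Glo ATP luminescence was read after 30 min at room temperature, with bidirectional fitting against DMSO.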
# [7] = TOX21_PR_LUC_Followup_Antagonist_viability: Viability Assessment in the Tox21 HEK293 Progesterone Receptor (PR) Antagonism Luciferase Follow-Up Assay (AID 2283940)
# In short: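 Cellular ATP, measured with luciferase-coupled CellTiter-Glo, served as the viability endpoint after HEK293-PR-A-luc cells were exposed to test compounds for 16 h at 37C.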
# [8] = biological target: PGR (gene 5241) (UniProt P06401); assay: TOX21_PR_LUC_Followup_Agonist: Tox21 HEK293 Progesterone Receptor (PR) Agonism Luciferase Follow-Up Assay (AID 2283937; active = hit-call score of the fitted dose curve at least 0.9, where 1 is the maximum; inactive = score below 0.9)
# In short: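 Agonist mode: reporter cells carrying PR-A and luciferase are treated 16 h with test compounds at 37C. Luciferase induction is measured by luminescence and fitted upward against DMSO.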
# [9] = biological target: T1, Thyroid hormone receptor alpha (Rattus norvegicus) + Thyroid hormone receptor beta (Rattus norvegicus); assay: TOX21_TR_LUC_GH3_Antagonist_Followup: Tox21 GH3 Thyroid Hormone Receptor Antagonism Luciferase Follow-Up Assay (AID 2283942)
# Description: TOX21_TR_LUC_GH3_Agonist_Followup is a secondary assay for the TOX21_TR_LUC_GH3_Agonist assay. TOX21_TR_LUC_GH3_Agonist_Followup is a cell-based, single-readout assay that uses GH3, a rat pituitary gland cell line, with measurements taken at 28 hours after chemical dosing in a 1536-well plate.TOX21_TR_LUC_GH3_Antagonist_Followup is one of one assay component(s) measured or calculated from the TOX21_TR_LUC_GH3_Antagonist_Followup assay. It is designed to make measurements of luciferase induction, a form of inducible reporter, as detected with bioluminescence signals by CellTiter-Glo Luciferase-coupled ATP quantitation technology.Data from the assay component TOX21_TR_LUC_GH3_Antagonist_Followup was analyzed into 1 assay endpoint. This assay endpoint, TOX21_TR_LUC_GH3_Antagonist_Followup, was analyzed in the positive analysis fitting direction relative to DMSO as the negative control and baseline of activity. Using a type of inducible reporter, gain-of-signal activity can be used to understand changes in the reporter gene as they relate to the gene THRA and THRB in the GH3 cell line using a luciferase reporter. Furthermore, this assay endpoint can be referred to as a primary readout, because the performed assay has only produced 1 assay endpoint. This assay endpoint is designated followup because it was a confirmatory screen following the primary qHTS assay. […]
# [10] = biological target: THRB (gene 7068) (UniProt P10828); assay: TOX21_TRB_BLA_Antagonist_Followup_ratio: Tox21 Thyroid Hormone Receptor beta Antagonism Beta-lactamase (BLA) Follow-Up Assay, Ratio (AID 2283958)
# In short: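 In this antagonist-mode follow-up, a stably integrated GAL4-TRβ LBD fusion drives a UAS-beta-lactamase reporter in HEK293T cells. Loss of ratio signal relative to DMSO after 18 h treatment indicates activity; parallel CellTiter-Glo flags cytotoxicity.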
# T1 sequence (P63059 whole entry, looked up): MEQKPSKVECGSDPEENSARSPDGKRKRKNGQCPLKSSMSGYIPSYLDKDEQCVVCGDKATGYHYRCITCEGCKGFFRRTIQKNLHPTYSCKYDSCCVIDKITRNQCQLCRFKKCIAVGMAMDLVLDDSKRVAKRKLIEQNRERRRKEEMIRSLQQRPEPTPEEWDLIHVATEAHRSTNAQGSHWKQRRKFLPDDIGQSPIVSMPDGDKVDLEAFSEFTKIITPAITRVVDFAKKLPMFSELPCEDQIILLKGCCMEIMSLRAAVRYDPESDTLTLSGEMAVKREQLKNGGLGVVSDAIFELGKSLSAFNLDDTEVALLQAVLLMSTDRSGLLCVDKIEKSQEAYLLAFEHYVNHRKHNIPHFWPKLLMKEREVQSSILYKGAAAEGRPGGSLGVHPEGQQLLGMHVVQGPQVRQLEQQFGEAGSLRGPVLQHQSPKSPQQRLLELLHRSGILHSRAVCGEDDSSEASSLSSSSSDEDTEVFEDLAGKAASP
# T1 sequence (P18113 whole entry, looked up): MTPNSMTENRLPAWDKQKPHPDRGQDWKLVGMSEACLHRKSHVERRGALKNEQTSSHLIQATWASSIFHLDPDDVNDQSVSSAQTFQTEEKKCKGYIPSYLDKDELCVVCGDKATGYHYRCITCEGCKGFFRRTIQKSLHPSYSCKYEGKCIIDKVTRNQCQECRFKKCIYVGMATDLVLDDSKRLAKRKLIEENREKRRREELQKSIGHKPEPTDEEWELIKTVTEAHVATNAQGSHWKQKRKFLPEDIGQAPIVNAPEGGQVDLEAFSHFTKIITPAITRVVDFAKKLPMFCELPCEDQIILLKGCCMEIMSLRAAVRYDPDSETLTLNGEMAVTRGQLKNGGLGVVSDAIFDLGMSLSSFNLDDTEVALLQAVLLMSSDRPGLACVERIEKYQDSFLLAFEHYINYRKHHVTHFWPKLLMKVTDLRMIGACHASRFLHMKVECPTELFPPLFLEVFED
# Sequence of THRB (gene 7068) (P10828 whole entry, looked up, the tested form may be a part): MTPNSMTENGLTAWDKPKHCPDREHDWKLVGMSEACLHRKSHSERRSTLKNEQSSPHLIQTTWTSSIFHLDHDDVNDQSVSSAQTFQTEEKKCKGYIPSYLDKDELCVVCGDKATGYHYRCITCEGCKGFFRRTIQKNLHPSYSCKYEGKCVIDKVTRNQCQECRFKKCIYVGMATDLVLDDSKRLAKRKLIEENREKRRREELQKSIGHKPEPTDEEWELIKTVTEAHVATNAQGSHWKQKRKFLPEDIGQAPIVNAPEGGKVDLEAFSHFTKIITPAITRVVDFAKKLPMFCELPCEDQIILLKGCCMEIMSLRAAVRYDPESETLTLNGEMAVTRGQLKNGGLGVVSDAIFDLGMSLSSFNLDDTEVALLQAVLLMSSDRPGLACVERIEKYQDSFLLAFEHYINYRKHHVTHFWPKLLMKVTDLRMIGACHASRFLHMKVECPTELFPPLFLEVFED
# Sequence of PGR (gene 5241) (P06401 whole entry, looked up): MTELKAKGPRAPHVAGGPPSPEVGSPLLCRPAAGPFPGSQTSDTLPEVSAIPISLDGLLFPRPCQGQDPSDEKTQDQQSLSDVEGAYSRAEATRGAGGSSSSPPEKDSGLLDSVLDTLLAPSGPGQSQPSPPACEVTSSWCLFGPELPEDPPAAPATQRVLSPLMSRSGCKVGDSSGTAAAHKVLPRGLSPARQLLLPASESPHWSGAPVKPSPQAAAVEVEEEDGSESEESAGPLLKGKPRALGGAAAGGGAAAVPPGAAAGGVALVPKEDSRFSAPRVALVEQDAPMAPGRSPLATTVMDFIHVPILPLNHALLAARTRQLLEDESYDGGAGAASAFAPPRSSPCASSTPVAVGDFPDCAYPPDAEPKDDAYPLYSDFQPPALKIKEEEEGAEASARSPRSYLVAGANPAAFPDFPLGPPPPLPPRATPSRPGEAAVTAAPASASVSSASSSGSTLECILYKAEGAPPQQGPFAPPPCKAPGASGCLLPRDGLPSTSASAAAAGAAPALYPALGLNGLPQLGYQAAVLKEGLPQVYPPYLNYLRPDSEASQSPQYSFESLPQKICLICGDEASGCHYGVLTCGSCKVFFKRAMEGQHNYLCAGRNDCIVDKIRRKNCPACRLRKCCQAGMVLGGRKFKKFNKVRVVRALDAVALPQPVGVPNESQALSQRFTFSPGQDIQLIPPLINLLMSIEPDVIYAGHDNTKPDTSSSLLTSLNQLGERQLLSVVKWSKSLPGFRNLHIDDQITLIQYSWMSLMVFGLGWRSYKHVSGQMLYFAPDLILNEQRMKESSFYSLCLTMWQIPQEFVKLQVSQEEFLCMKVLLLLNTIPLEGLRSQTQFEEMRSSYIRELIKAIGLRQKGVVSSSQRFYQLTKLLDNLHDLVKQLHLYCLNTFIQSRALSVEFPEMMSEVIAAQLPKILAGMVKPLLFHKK
# Sequence of THRA (gene 7067) (P10827 whole entry, looked up, the tested form may be a part): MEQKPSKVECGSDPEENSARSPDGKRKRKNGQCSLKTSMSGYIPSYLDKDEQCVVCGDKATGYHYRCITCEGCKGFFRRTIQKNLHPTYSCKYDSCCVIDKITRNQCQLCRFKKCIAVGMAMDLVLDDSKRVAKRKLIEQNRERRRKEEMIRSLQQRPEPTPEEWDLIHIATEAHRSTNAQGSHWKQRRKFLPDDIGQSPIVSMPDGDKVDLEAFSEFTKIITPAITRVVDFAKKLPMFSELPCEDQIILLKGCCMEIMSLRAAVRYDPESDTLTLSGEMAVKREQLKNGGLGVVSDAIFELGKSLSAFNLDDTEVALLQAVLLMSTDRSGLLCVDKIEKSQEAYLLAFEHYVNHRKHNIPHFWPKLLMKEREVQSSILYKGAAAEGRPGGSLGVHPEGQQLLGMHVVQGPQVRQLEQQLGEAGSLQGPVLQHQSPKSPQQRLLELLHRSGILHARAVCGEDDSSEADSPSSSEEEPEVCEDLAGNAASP
structure (smiles),measurement,setting,value
CCOP(=S)(Oc1ccc([N+](=O)[O-])cc1)c1ccccc1 (stereo unspecified),AC50,[1],7.8 µM (active)
same,outcome,[2],inactive
CCC1(c2ccccc2)C(=O)N=C(O)NC1=O (stereo unspecified),outcome,[3],inactive
same,outcome,[4],inactive
same,outcome,[5],inactive
same,outcome,[6],inactive
O=S1(=O)OCC2C(CO1)C1(Cl)C(Cl)=C(Cl)C2(Cl)C1(Cl)Cl (stereo unspecified),AC50,[1],27.1 µM (active)
same,outcome,[7],inactive
same,outcome,[2],inactive
CC(Cc1ccc(OCC(=O)O)cc1)NCC(O)c1csc(C(F)(F)F)n1 (stereo unspecified),outcome,[3],inactive
same,outcome,[4],inactive
same,outcome,[6],inactive
CO/N=C(/C(=O)OC)c1ccccc1COc1ccccc1C,outcome,[8],inactive
same,AC50,[1],31.5 µM (active)
same,AC50,[9],9.33 µM (active)
same,AC50,[10],23.1 µM (active)
O=C(O)C(Cl)Cl,outcome,[3],inactive
same,outcome,[4],inactive
same,outcome,[5],inactive
same,outcome,[6],inactive
CCOP(=S)(OCC)SCSc1ccc(Cl)cc1,AC50,[1],20.4 µM (active)
